The nature of assay [1]: qHTS assay to test for compound auto fluorescence at 535 nm (green) in HEK293 cells (AID 720680). (In general: In qHTS, concentration-response curves come from the screen itself.)
A short description of assay [2]: qHTS assay to test for compound auto fluorescence at 460 nm (blue) in HEK293 cell free culture (AID 720681). In short, it runs like this: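 Blue fluorescence (Ex 405/Em 460 nm, triamterene-equivalent) was read immediately after pin transfer of compound or DMSO into medium (DMEM, 10% FBS) without cells.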
Assay [3] can be described thus: qHTS assay to test for compound auto fluorescence at 535 nm (green) in HEK293 cell free culture (AID 720682). An outline of the steps: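 Compounds were pin-transferred into cell-free DMEM with 10% FBS, and green fluorescence was read at excitation 485 nm and emission 535 nm. Intensities were expressed as fluorescein-equivalent values.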
Assay [4] in a line: qHTS assay to test for compound auto fluorescence at 590 nm (red) in HEK293 cell free culture (AID 720683). An outline of the steps: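 Red-channel autofluorescence of compounds in culture medium (DMEM, 10% FBS), no cells, measured at 540/590 nm. Rose Bengal sodium is the reference fluorophore for equivalence.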
The nature of assay [5]: qHTS assay to test for compound auto fluorescence at 590 nm (red) in HepG2 cell free culture (AID 720684). An outline of the steps:
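Steps: dispense MEM/10% FBS medium, no cells; pin compound or DMSO vehicle; read red channel, Ex/Em 540/590 nm. Output given as Rose Bengal sodium equivalents.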

Assay [6] is described as follows: qHTS assay to test for compound auto fluorescence at 460 nm (blue) in HepG2 cell free culture (AID 720685). An outline of the steps:
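Compound (23 nL) or DMSO pinned into cell-free MEM with 10% FBS; blue fluorescence read at 405/460 nm excitation/emission, expressed as auto-fluorescence equivalency to triamterene.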

The nature of assay [7]: qHTS assay to test for compound auto fluorescence at 535 nm (green) in HepG2 cell free culture (AID 720686).
Assay [8] is described as follows: qHTS assay to test for compound auto fluorescence at 460 nm (blue) in HepG2 cells (AID 720687). In short, it runs like this: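 Blue-channel autofluorescence (Ex/Em 405/460 nm, triamterene-equivalent) was measured after 1 hr compound exposure at 37 C, 5% CO2. Cells were HepG2, plated overnight at 37 C in MEM plus 10% FBS.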
The target of assay [9] is Glucocorticoid receptor (Homo sapiens) (UniProt P04150). Kind of assay: qHTS assay to identify small molecule agonists of the glucocorticoid receptor (GR) signaling pathway (AID 720691; active = well fitted activation curve with a large enough effect in the signal ratio in the repeat runs, not every such curve was filed as active; the % refers to the signal ratio). An outline of the steps: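 Fluorescence intensity from LiveBLAzer B/G FRET substrate (2 h, room temperature) reports beta-lactamase expression driven by the glucocorticoid response element in GR-bla HeLa cells after 18 h compound exposure at 37 C.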

The target is the same in assay [10]. Put plainly: qHTS assay to identify small molecule antagonists of the glucocorticoid receptor (GR) signaling pathway (AID 720692; active = well fitted inhibition curve with a large enough effect in the signal ratio in the repeat runs, not every such curve was filed as active; the % refers to the signal ratio; also: potency is read from the fitted curve at half-maximal effect). An outline of the steps:
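HeLa GR-bla cells; cmpd + dex 5 nM final, 18 h 37 C; LiveBLAzer B/G FRET substrate 2 h RT; fluorescence intensity read. Antagonist mode, qHTS.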

The nature of assay [11]: qHTS assay to identify small molecule antagonists of the glucocorticoid receptor (GR) signaling pathway - cell viability counter screen (AID 720693). Also: nearly all actives have a fitted effect of over 55% in size.
A short description of assay [12]: qHTS assay for identifying genotoxic compounds that show differential cytotoxicity against isogenic chicken DT40 cell lines with known DNA damage response pathways - wild type cell line (AID 743012). Also: nearly all actives have a fitted effect of over 60% in size. Also: potency is read from the fitted curve at half-maximal effect. An outline of the steps:
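Wild type DT40, 300 cells/well, ~0.5 h settle at 37 C/5% CO2; compounds in DMSO added by pintool; 40 h at 37 C/5% CO2; CellTiter-Glo, 30 min RT; luminescence.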

The nature of assay [13]: qHTS assay for identifying genotoxic compounds that show differential cytotoxicity against isogenic chicken DT40 cell lines with known DNA damage response pathways - Rad54/Ku70 mutant cell line (AID 743015). Also: nearly all actives have a fitted effect of over 60% in size. Also: potency is read from the fitted curve at half-maximal effect.
Assay [14] is described as follows: qHTS assay to identify small molecule antagonists of the androgen receptor (AR) signaling pathway - cell viability counter screen (AID 743033; also: nearly all actives have a fitted effect of over 45% in size; also: potency is read from the fitted curve at half-maximal effect).
Assay [15] in a line: qHTS assay to identify small molecule antagonists of the androgen receptor (AR) signaling pathway using the MDA cell line - cell viability counter screen (AID 743041; also: nearly all actives have a fitted effect of over 45% in size; also: potency is read from the fitted curve at half-maximal effect). In short, it runs like this:
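Cells were plated at 3,000 per well and left 5 h. Compounds in DMSO were then pinned in, followed by R1881. After 16 h at 37C, CellTiter-Fluor fluorescence gave viability.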

Assay [16] in a line: qHTS assay to identify small molecule antagonists of the thyroid receptor (TR) signaling pathway - cell viability counter screen (AID 743064). Also: nearly all actives have a fitted effect of over 50% in size. Also: potency is read from the fitted curve at half-maximal effect. In short, it runs like this:
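In-well cytotoxicity read by CellTiter-Fluor (30 min, 37 C) following 23.5 h exposure of GH3 cells bearing a TRE-luciferase sensor. Compounds were added alongside 1 nM (final) T3 to drive TR transactivation.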

Assay [17] is described as follows: qHTS assay to identify small molecule antagonists of the thyroid receptor (TR) signaling pathway (AID 743065). Also: nearly all actives have a fitted effect of over 55% in size. Also: potency is read from the fitted curve at half-maximal effect. In short, it runs like this:
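Antagonism measured as loss of luciferase signal in GH3 cells stably carrying a TRE-luciferase reporter, co-treated with compound and T3 (1 nM final) for 23.5 h at 37 C. Viability was read in the same well by CellTiter-Fluor.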

Assay [18] can be described thus: qHTS assay for identifying genotoxic compounds that show differential cytotoxicity against isogenic chicken DT40 cell lines with known DNA damage response pathways - Rev3 mutant cell line (AID 743014). Also: nearly all actives have a fitted effect of over 55% in size. Also: potency is read from the fitted curve at half-maximal effect.

Values joined by “and” are separate entries in the source; they are usually repeats but may differ in a detail not shown here. Identical values can stand only once. Results filed as inconclusive are left out. Some compounds were tested as several samples or in several runs, with calls that do not always agree. Active and inactive are the calls of the source. Unless noted, calls follow the shape of the dose curve; as a rule, active = well fitted curve in the direction sought with a large enough effect in the repeat runs; inconclusive = weak or mixed curves; inactive = no such curve, though single readings can be large; an effect the other way counts as inactive or inconclusive.

Glucocorticoid receptor (Homo sapiens), sequence (P04150 whole entry, looked up): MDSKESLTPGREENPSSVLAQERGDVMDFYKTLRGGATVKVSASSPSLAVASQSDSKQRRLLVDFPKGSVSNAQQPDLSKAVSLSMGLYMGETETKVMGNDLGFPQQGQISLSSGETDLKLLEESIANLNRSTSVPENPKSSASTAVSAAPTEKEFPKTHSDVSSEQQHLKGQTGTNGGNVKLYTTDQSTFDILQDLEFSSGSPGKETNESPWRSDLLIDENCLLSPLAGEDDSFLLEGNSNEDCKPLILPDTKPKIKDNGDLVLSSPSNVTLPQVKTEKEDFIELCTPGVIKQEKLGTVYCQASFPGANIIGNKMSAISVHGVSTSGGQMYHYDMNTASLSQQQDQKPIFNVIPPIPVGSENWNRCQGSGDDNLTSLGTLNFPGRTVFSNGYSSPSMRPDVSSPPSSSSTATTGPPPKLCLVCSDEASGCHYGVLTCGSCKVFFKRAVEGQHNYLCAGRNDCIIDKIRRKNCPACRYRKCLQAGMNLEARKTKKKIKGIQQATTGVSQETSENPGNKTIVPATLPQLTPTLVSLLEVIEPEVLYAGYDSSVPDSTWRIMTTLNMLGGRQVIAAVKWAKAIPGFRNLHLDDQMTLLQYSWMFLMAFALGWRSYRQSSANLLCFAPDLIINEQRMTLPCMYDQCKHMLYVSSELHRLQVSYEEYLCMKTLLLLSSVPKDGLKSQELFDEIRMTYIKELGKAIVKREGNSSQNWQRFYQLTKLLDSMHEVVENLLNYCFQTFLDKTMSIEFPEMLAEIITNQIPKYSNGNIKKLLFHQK

`OC1CCCCCCCCCCC1`: the Potency entry in [1], in [3], in assay [4], in assay [5], in assay [7] and in [9] was “inactive” in each case. For the same compound, the Potency result in [10], in assay [11], in assay [12], in assay [13], in assay [14] and in [15] was “inactive” throughout. In addition, the Potency result in assay [16] and in [17] was “inactive” throughout. Further, the result in assay [2], in [6] and in [8] was inactive.

In the case of `COC(=O)Nc1nc2ccc(S(=O)c3ccccc3)cc2[nH]1` (stereo not drawn), the Potency result in assay [1], in assay [3], in assay [4], in assay [5], in assay [7] and in assay [9] was “inactive” in each case. In addition, the Potency result in assay [10], in assay [11], in assay [14], in assay [15] and in assay [16] was “inactive” in each case. Besides, the call in assay [2], in assay [6] and in assay [8] was inactive. The Potency in [12] was 9.44 µM (active) and 6.85 µM (active); in [18], 11.9 µM (active) and 6.11 µM (active); in [13], 13.3 µM (active) and 8.63 µM (active); in [17] it was 10.6 µM (active) and 15.3 µM (active).

As to `CCC(C)CO` (stereo not drawn), the Potency result in [1], in assay [3], in [4], in assay [5], in [7] and in assay [9] was “inactive” throughout. The Potency result in [10], in assay [11], in assay [12], in [18], in assay [13] and in assay [14] was “inactive” throughout. For the same compound, the Potency entry in [15] was “inactive”. Moreover, the compound was called inactive in assay [2], in [6] and in assay [8].

With `CNCCCC12CCC(c3ccccc31)c1ccccc12`, the Potency result in [1], in [3], in [4], in assay [5], in assay [7] and in [9] was “inactive” in each case. Besides, the Potency result in assay [10] and in assay [11] was “inactive” in each case. Further, the call in [2], in [6] and in assay [8] was inactive. The Potency in [12] was 10.6 µM (active) and 6.86 µM (active); in assay [18] it was 21.1 µM (active) and 12.2 µM (active); in assay [13], 13.3 µM (active) and 6.86 µM (active); in assay [14], “inactive and 43.6 µM (active)”; in assay [15] it was 61.1 µM (active); in assay [16] it was 11.9 µM (active) and 4.86 µM (active).

As to `Clc1nc(Cl)c(Cl)c(Cl)c1Cl`, the Potency entry in [1], in assay [3], in assay [4], in assay [5], in assay [7] and in [9] was “inactive” in each case. Also, the Potency result in [11], in [12], in assay [18], in assay [13], in assay [14] and in assay [15] was “inactive” in each case. Moreover, the Potency entry in assay [16] and in [17] was “inactive” each time. Moreover, the compound was called inactive in assay [2], in assay [6] and in [8]. Also, the Potency in assay [10] was 15.6 µM (active) and 24.5 µM (active).

For the compound `CCCc1c(OCCCCc2nn[nH]n2)ccc(C(C)=O)c1O`, the Potency result in assay [1], in assay [3], in [4], in assay [5], in [7] and in assay [9] was “inactive” throughout. Also, the Potency entry in [11], in assay [14], in assay [15] and in assay [16] was “inactive” in each case. Further, the outcome in assay [2], in [6] and in assay [8] was inactive. Moreover, the Potency in assay [10] is 23.9 µM (active); in assay [12] it was 29.8 µM (active); in [13] it was 21.1 µM (active) and 54.5 µM (active).

For `CCCCC/C=C/C=C/C=O`, the Potency entry in assay [1], in assay [3], in assay [4], in assay [5], in assay [7] and in assay [9] was “inactive” in each case. Moreover, the Potency result in [11], in assay [14] and in assay [15] was “inactive” throughout. Moreover, the outcome in [2], in assay [6] and in assay [8] was inactive. Moreover, the Potency was 49 µM (active) in assay [10]; 19.3 µM (active) in assay [12]; “inactive and 21.7 µM (active)” in [18]; “inactive and 17.2 µM (active)” in assay [13].

Source of the values: PubChem BioAssay (Tox21).
